Experimental data: PubChem BioAssay (Tox21)
Results filed as inconclusive are left out. Where a call stands in place of a potency, no number is given. Unmarked numbers belong to inactive results. Active and inactive are the calls of the source. Calls come from the whole dose curve; as a rule, active = well fitted cell-killing curve with a large enough effect in the repeat runs; inconclusive = weak or mixed curves, or effect the other way; inactive = flat fitted curve, though single readings scatter.

Tests used:
[1] = cAMP Responsive Elements (CRE) small molecule antagonists, cell-based qHTS assay: qHTS cell viability counter screen (AID 2060913); details: CRE-bla HEK293T viability, CellTiter-Glo luminescence, 5 h; series mostly up to 92.4 µM; note: nearly all actives have a fitted effect of over 40% in size
Summary of the method: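 CRE-bla HEK293T cells (2,000/well, 18 h) given compound plus NKH477 0.25 uM final for 3 h at 37C; viability counter-screen by CellTiter-Glo luminescence in same wells after 30 min.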

[2] = cAMP Responsive Elements (CRE) small molecule agonists, cell-based qHTS assay: qHTS cell viability counter screen (AID 2060914); details: CRE-bla HEK293T viability, CellTiter-Glo luminescence, 5 h; series mostly up to 92.4 µM; note: potency is the fitted concentration of half-maximal effect;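 note: viability read after 3 h of compound exposure; nearly all actives have a fitted effect of over 50% in size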
Summary of the method: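 Cells are seeded and incubated 18 h, treated with compounds in DMSO for 3 h, read for the bla reporter, then given CellTiter-Glo; luminescence is measured after 30 min at room temperature.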

Structure (SMILES)	Potency [1]	Potency [2]	viability change, negative = cytotoxic [1]	activity change, negative = cytotoxicity [2]
ClC1=C(Cl)C2(Cl)C(CBr)CC1(Cl)C2(Cl)Cl (stereo not given)	inactive	inactive	–	–
OCCSSCCO	inactive	inactive	–	–
COc1ccccc1OC	inactive	inactive	–	–
Cc1ccc(O)c(C)c1	inactive	inactive	–	–
C/C=C/C=O	inactive	inactive	–	–
Clc1ccc(C2(Cn3cncn3)OCCO2)c(Cl)c1	inactive	inactive	–	–
O=C(NC(=O)c1c(F)cccc1F)Nc1cc(Cl)c(Oc2ncc(C(F)(F)F)cc2Cl)c(Cl)c1	inactive	inactive	–	–
Cc1nc(N(C)C)nc(OC(=O)N(C)C)c1C	inactive	inactive	–	–
O=C(O)C(Cl)(Cl)Cl	inactive	inactive	–	–
CC(=O)C(C)(C)C	inactive	inactive	–	–
CCOP(=S)(OCC)Oc1cc(-c2ccccc2)on1	inactive	inactive	–	–
COc1cc(OC)nc(NC(=O)NS(=O)(=O)c2ncccc2OCC(F)(F)F)n1	inactive	inactive	–	–
Nc1ccc([N+](=O)[O-])cc1	inactive	6.11 µM (active)	–	–
CCOP(=O)(OCC)Oc1ccc([N+](=O)[O-])cc1	inactive	inactive	–	–
CCCN	inactive	inactive	–	–
CCOP(=S)(OCC)SCSP(=S)(OCC)OCC	inactive	inactive	–	–
CCc1ccc(C(=O)NN(C(=O)c2cc(C)cc(C)c2)C(C)(C)C)cc1	inactive	inactive	–	–
CC(C)(O)C#N	inactive	inactive	–	–
COc1cc2c(cc1OC)[C@@]13CCN4CC5=CCO[C@H]6CC(=O)N2[C@H]1[C@H]6[C@H]5C[C@H]43	inactive	inactive	–	–
N#Cc1cccnc1	inactive	inactive	–	–

Structure (SMILES)	Potency [1]	Potency [2]	viability change, negative = cytotoxic [1]	activity change, negative = cytotoxicity [2]
CN(C)c1ccc(C(=O)c2ccc(N(C)C)cc2)cc1	inactive	inactive	–	–
CN(C)CCO	inactive	inactive	–	–
CC(C#N)CCC#N (stereo not given)	inactive	inactive	–	–
N#CCCO	inactive	inactive	–	–
CCCCCCC#N	inactive	inactive	–	–
CCCCCCCCCCCCCCCCCC(=O)O	inactive	inactive	–	–
CC(C)C(C)(N)C#N (stereo not given)	inactive	inactive	–	–
CCCN(CCOc1c(Cl)cc(Cl)cc1Cl)C(=O)n1ccnc1	inactive	inactive	–	–
O=C(Cl)c1ccc(Cl)cc1	inactive	inactive	–	–
CCC(C)(C#N)N=NC(C)(C#N)CC (stereo not given)	inactive	inactive	–	–
Cl	inactive	inactive	–	–
CC(=O)CCc1ccc2c(c1)OCO2	inactive	inactive	–	–
c1ccc2c(c1)-c1cccc3cccc-2c13	inactive	inactive	–	–
SCc1ccccc1	inactive	inactive	–	–
c1ccc2cc3c(cc2c1)-c1cccc2cccc-3c12	inactive	inactive	–	–
CC(=O)C=C(C)C	inactive	inactive	–	–
CN(C)c1nc(=O)n(C2CCCCC2)c(=O)n1C	inactive	inactive	–	–
CCCC(C)(COC(N)=O)COC(=O)NC(C)C (stereo not given)	inactive	inactive	–	–
O=Cc1ccco1	inactive	inactive	–	–
CCC(=O)Nc1ccc(Cl)c(Cl)c1	inactive	inactive	–	–

Structure (SMILES)	Potency [1]	Potency [2]	viability change, negative = cytotoxic [1]	activity change, negative = cytotoxicity [2]
CCCC1CCCCN1 (stereo not given)	inactive	inactive	–	–
CCCCC(CC)COP(=O)(Oc1ccccc1)Oc1ccccc1 (stereo not given)	inactive	inactive	–	–
CNC(=O)Oc1ccccc1C(C)C	inactive	inactive	–	–
Nc1ccc(N=Nc2ccc(-c3ccc(N=Nc4c(S(=O)(=O)O)cc5cc(S(=O)(=O)O)c(N=Nc6ccccc6)c(O)c5c4N)cc3)cc2)c(N)c1	inactive	inactive	–	–
CCN(CC)CCOC(=O)C(O)(c1ccccc1)c1ccccc1	inactive	inactive	–	–
OCCCBr	inactive	inactive	–	–
CSC1=N[C@@](C)(c2ccccc2)C(=O)N1Nc1ccccc1	inactive	inactive	–	–
CCOP(=S)(OCC)OC(Cl)C(Cl)(Cl)Cl (stereo not given)	inactive	inactive	–	–
O=C1c2ccccc2C(=O)c2ccccc21	–	–	7.37% [at 18.9 µM]	0.739% [at 18.9 µM]
Cc1[nH]c(=O)n(C(C)(C)C)c(=O)c1Cl	inactive	inactive	–	–
Nc1cccc2ccccc12	inactive	inactive	–	–
CC1(C)Cc2cccc(O)c2O1	inactive	inactive	–	–
NC(=S)c1c(Cl)cccc1Cl	inactive	inactive	–	–
CCCCCCCCSC(=O)Oc1cc(Cl)nnc1-c1ccccc1	inactive	inactive	–	–
O=[N+]([O-])c1ccc2c3c(cccc13)CC2	inactive	inactive	–	–
CC(Cl)(Cl)C(=O)O	inactive	inactive	–	–
Oc1cccc(Cl)c1	inactive	inactive	–	–
N#Cc1ccccc1N	inactive	inactive	–	–
COP(=O)(OC)C(O)C(Cl)(Cl)Cl (stereo not given)	inactive	inactive	–	–
[O]=[Cd]	inactive	inactive	–	–
